Data from PubChem BioAssay AID588453 (National Center for Advancing Translational Sciences (NCATS), 2011).
Screen size: about 390,000 compounds; about 4,000 (1%) were called active. Roughly 4% stayed inconclusive and do not appear here. Calls follow the shape of the dose curve; as a rule, active = well fitted inhibition curve with a large enough effect; inconclusive = small, poorly fitted or top-dose-only effect; inactive = no such curve, though single readings can be large or run the other way. This excerpt belongs to a sample that is enriched for actives.

Target: Thioredoxin reductase 1, cytoplasmic (Rattus norvegicus) (UniProt O89049)
Assay: qHTS Assay for Inhibitors of Mammalian Selenoprotein Thioredoxin Reductase 1 (TrxR1): qHTS; also: nearly all actives have a fitted effect of over 65% in size
Conditions: recombinant rTrxR1, NADPH fluorescence consumption, selenite substrate; series mostly up to 114 µM; activity change, negative = inhibition: at the top concentration
Method in brief: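 Rat TrxR1 (90 nM in the dispensed reagent) was pre-reduced with 400 uM NADPH for 5 min at room temperature, then incubated with compound for 15 min. After 400 uM selenite was added, NADPH fluorescence (Ex 340/Em 450 nm) was followed for 8 min.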
% is scaled to controls: 0 for no effect and ±100 for the full control effect; potency is read from the fitted curve at half-maximal effect.

Thioredoxin reductase 1, cytoplasmic (Rattus norvegicus), sequence (O89049 whole entry, looked up): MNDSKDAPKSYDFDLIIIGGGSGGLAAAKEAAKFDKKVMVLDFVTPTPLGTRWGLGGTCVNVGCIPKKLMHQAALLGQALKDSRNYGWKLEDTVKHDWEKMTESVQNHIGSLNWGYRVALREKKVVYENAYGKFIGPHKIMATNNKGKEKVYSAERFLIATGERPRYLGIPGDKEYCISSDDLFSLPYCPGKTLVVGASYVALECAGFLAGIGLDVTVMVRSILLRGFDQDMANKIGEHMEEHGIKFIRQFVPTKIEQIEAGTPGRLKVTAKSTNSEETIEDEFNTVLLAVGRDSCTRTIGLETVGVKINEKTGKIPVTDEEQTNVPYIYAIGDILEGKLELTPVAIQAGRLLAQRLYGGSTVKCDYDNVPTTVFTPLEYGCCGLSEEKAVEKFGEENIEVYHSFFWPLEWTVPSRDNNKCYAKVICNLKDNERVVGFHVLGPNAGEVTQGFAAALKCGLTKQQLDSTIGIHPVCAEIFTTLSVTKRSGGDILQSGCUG

Activity change, negative = inhibition, inactive:
COc1ccccc1C(=O)N/C(=C/c1ccco1)C(=O)Nc1ccc(C(=O)O)cc1 -32.6%
COc1cccc(CNC(=O)CCc2nc(-c3ccc(C)cc3)no2)c1 7.09%
Cc1ccc(NC(=O)C(=O)NCC(c2cccnc2)N2CCOCC2)cc1 (stereo not given) 7.14%
Cc1ccc(S(=O)(=O)CCC(=O)OCc2ccccc2)cc1 22.7%
COc1ccc(OCCn2cc(C(=O)C3CCCCC3)c3ccccc32)cc1 25.8%
Cc1cc(C)nc(NC(=O)Nc2ccccc2C(F)(F)F)n1 6.03% [at 57.1 µM]
CC1=Nc2cc(C(=O)NCc3ccc(C)cc3)ccc2Sc2ccc(Cl)cc21 24.3% [at 57.1 µM]
CCN(CC)c1ccc(/C=C/c2c(C)cnc3ccc(C)cc23)cc1 9.41%
O=C(Nc1nnc(C2CC(=O)N(c3ccc(Cl)cc3)C2)s1)c1ccco1 (stereo not given) 35.7%
Cc1ccc(-c2nn(-c3cccc(F)c3)cc2CNCCc2ccncc2)o1 -6.48%
C=C1C=C(C)n2ncc(C(=O)Nc3ccccc3O)c2N1 8.78%
O=C(Cn1ncc2c3ccccc3n(Cc3ccccc3)c2c1=O)NC1CCCCCC1 4.59%
OC(Cc1ccc2ccccc2n1)c1ccc(Cl)c(Cl)c1 (stereo not given) 24.6% [at 0.0914 µM]
COc1cccc(-c2nc(S(=O)(=O)c3ccc(C)cc3)c(NCc3ccccc3)o2)c1 8.09%
CCCSc1ncc(Cl)c(C(=O)Nc2c(C(=O)Nc3ccccc3)oc3ccccc23)n1 10%
Cc1[nH]c2ccccc2c1C(=O)C(=O)N(C)c1ccccc1 14.2%
CCOc1ccc(CNC(=O)c2ccc3nc(CC)c(CC)nc3c2)cc1OC 15.6% [at 57.1 µM]
CO[C@H]1O[C@@H]2O[C@@]3(C)CC[C@@H]4[C@@H](C)CC[C@@H]([C@H]1C)[C@@]24OO3 -2.35%
Cc1ccc2nc(NC(=O)c3nc(SCc4ccccc4F)ncc3Cl)sc2c1 31.9%
Cc1ccc2nc(CNC(=O)c3ccccc3)[nH]c2c1 14.3%
CSc1nc(-c2ccc(F)cc2)nc2c1Cc1c(CO)cnc(C)c1O2 21.4%
CCCCCCCNc1ccc(/C=C/c2ccnc3ccccc23)cc1 16.1%
CC(C)(C)N1CC(c2nc3ccccc3n2Cc2ccc(F)cc2)CC1=O (stereo not given) 6.6%
O=C(COc1ccccc1)OCc1cc(=O)n2nc(-c3cccs3)sc2n1 18% [at 57.1 µM]
COc1cc(OC)cc(C(=O)NCCc2csc3nc(-c4ccccc4F)nn23)c1 6.74% [at 57.1 µM]
CCOC(=O)c1scc(-c2ccc(C)cc2)c1S(=O)(=O)Nc1cc(C)ccc1C 18.8% [at 57.1 µM]
CN(C)c1cccc(C(=O)Nc2nc3ccc(S(=O)(=O)NC(C)(C)C)cc3s2)c1 13.9% [at 57.1 µM]
CN(CC(=O)Nc1ccccc1C(F)(F)F)C(=O)Cc1ccccc1F 12.8%
Cc1cc(Nc2cc(N3CCN(C)CC3)nc(Sc3ccc(NC(=O)C4CC4)cc3)n2)n[nH]1 -3.3% [at 57.1 µM]
COc1cccc(C(=O)NC2=NC(c3ccc(N(C)C)cc3)CC(=O)N2)c1 (stereo not given) 15%
O=[N+]([O-])c1cccc(/C([O-])=C(/C(=S)Nc2ccccc2F)[n+]2ccccc2)c1 10.2% [at 57.1 µM]
CCOC(=O)N1CCc2c(sc3c2c(=O)n(-c2ccc(CC)cc2)c(=O)n3C)C1 -6.6%
Cn1c(=O)cc(OCC(=O)N2CCN(c3ccccc3)CC2)c2ccccc21 20.6%
CCOC(=O)CSc1nnc(CNC(=O)c2ccco2)n1-c1ccc(F)cc1 -12.3%
CC(=O)N(CN1C(=O)C2C3C=CC(C3)C2C1=O)c1cccc(Cl)c1 (stereo not given) 9.83% [at 11.4 µM]
COc1cc(OC)cc(C(=O)OCC(=O)Nc2sccc2C(N)=O)c1 15.1%
O=C(NCCC1=CCCCC1)c1ccc2c(c1)N(Cc1ccccc1F)C(=O)c1ccccc1S2(=O)=O 41.9%
CNc1ccc(-c2nc(-c3ccco3)no2)cc1[N+](=O)[O-] 14.9%
Cc1ccc(S(=O)(=O)c2cn(Cc3ccccc3)c3cc(N4CCCC4)c(F)cc3c2=O)c(C)c1 32.3%
NCCCC[C@@H]1NC(=O)[C@H](CCC(=O)O)NC(=O)c2cc([N+](=O)[O-])cc(I)c2NCC[C@@H](C(N)=O)NC1=O -14.4%
COc1ccc(CCNC(=O)Cn2c(=O)n(-c3ccccc3)c(=O)c3c(C)c(C)sc32)cc1OC 7.56%
O=C(O)/C(=C/c1cccnc1)NC(=O)c1ccccc1 -10.9%
Cn1c(=O)oc2cc(S(=O)(=O)CCC(=O)NCCc3ccc(Cl)cc3)ccc21 4.76%
CC(=O)Nc1ccc(N2C(=O)CC(Sc3nccc(C)n3)C2=O)cc1 (stereo not given) 33.8%
CCn1c(SCC(=O)NNC(=O)c2ccc(OC)cc2)nnc1C(C)C 23.6% [at 57.1 µM]

Potency, active:
C[C@H](CO)N1C[C@H](C)[C@H](CN(C)C(=O)Nc2ccc(C(F)(F)F)cc2)Oc2c(NC(=O)c3ccncc3)cccc2C1=O 56.2 µM
COc1ccc(C(C[N+](=O)[O-])n2nc(C)cc2C)cc1 (stereo not given) 8.91 µM
Cc1ccccc1-c1nc(CS(=O)(=O)CC(=O)N2CCc3ccccc3C2)c(C)o1 7.94 µM
Cc1cccc(N2CCN(C(c3ccc(N(C)C)cc3)c3nnnn3C(C)(C)C)CC2)c1C (stereo not given) 11.2 µM
COC(=O)C1=C(C)N(c2ccc(Br)cc2)C(=O)/C1=C\c1ccco1 50.1 µM
Cc1ccccc1C(CC(=O)c1cccs1)C(C#N)C#N (stereo not given) 10 µM
Cc1ccc(C2C(C#N)C(C#N)N3CCCN23)cc1 (stereo not given) 22.4 µM
CCOc1ccc(C(=O)CCN2CCOCC2)cc1 3.16 µM
Cc1ccc(C)c(NC(CC(=O)c2ccccc2)C(=O)OCC(=O)c2cccs2)c1 (stereo not given) 44.7 µM

Potency, inactive:
COc1ccc(C(CCN2CCOCC2)c2c(OC)cc(OC)c3c2OC(=O)CC3c2ccc(OC)cc2)cc1 (stereo not given)
